Screening data deposited in PubChem BioAssay by several laboratories.
Compounds with a hit are over-represented: about 5.3% of the library has one in this group of screens.
PostGolgi yeast = growth inhibition of a yeast mutant, post-Golgi transport screen; inhibition, % at 10 µM; actives 0.9% (n = 98,000); AID 739; post-Golgi transport phenotypic cell assay;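 further: yeast cells grown in 1536-well plates; yeast grown about 18 h at 30C before absorbance read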
PostGolgi ctrl = growth of the yeast control strain, post-Golgi counter-screen; efflux-deficient yeast background strain, growth absorbance A615, 16 h; inhibition, % at 10 µM; actives 5% (n = 98,000)
MT1-MMP txn act = activates MT1-MMP transcription; HT1080 MT1-MMP promoter luciferase reporter, luminescence, overnight; active compounds read high; activation factor at 10 µM; actives 0.16% (n = 86,000);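 active means activation factor of at least 2 for MT1-MMP transcription at 10 µM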
Measles CPE = protection of cells from measles virus; Measles virus-infected cells, CPE protection, absorbance; protection (pct of control), % at 4 µM; actives 1.5% (n = 140,000); AID 841; in the data active means protection mostly above about 24%, no sharp cut-off; inactive means mostly below about 26%
The depositor's hits bear a star; · = no result given. Unless noted, no stated cut-off is given here; in the data, active means inhibition above about 30%; inactive means the rest.

SMILES	PostGolgi yeast	PostGolgi ctrl	MT1-MMP txn act	Measles CPE
CS/C(=N\S(=O)(=O)c1cccs1)Nc1ccc(Br)cc1F	·	·	·	5.4
O=[N+]([O-])c1ccc(COc2cccc(CNc3ccc(Br)cc3)c2)cc1	·	·	·	6.3
COc1ccc(NC(=O)/C=C/c2cc(Br)ccc2OC)cc1	2.9	4.5	·	22.7*
Cn1c(Sc2ccc(Cl)cc2)c(C=O)c2ccccc21	8.1	37.4*	·	6.1
Cc1cc(OCc2nn[nH]n2)c2c(C)c(CC(=O)O)c(=O)oc2c1	-10.2	9.0	1.2	3.0
CC(C)(C)n1nnnc1C(c1cccc(C(F)(F)F)c1)N1CCOCC1 (centres undefined)	-0.6	25.0	·	27.4*
CCc1ccc(N(CC(=O)Nc2ccccc2C(=O)N2CCOCC2)S(C)(=O)=O)cc1	·	·	·	4.1
CC(=O)N(C(C)=O)C1=C(C#N)C2(CCCCC2)Cc2ccccc21	-17.5	29.1	1.1	4.2
Cc1cccc(NC(=O)CCc2ccc(S(=O)(=O)NC3CCCCC3)cc2)c1	4.3	-1.9	·	10.5
CC(C)C1C(c2ccccc2)N(C)C(c2ccccc2)CC1(O)c1ccccc1 (centres undefined)	-11.0	33.2*	1.2	5.2
O=S(=O)(NCC(Nc1ccc(Cl)cc1)c1ccccc1)c1ccccc1 (centres undefined)	·	·	·	5.2
CC(C)OC(=O)c1nnn(-c2nonc2N)c1CSc1ccccn1	9.4	37.0*	1.1	17.6
Brc1cc2c(cc1/C=N/Nc1nc(N3CCOCC3)nc(N3CCOCC3)n1)OCO2	·	·	·	23.4
COc1ccc(CC(=O)NCCc2ccc(S(N)(=O)=O)cc2)cc1	-5.6	-4.4	·	4.0
Cn1c(=O)c2c(-c3ccccc3)n(Cc3ccccn3)cc2n(C)c1=O	-1.0	0.8	1	6.2
CC1(C)CC(=O)c2sc(NC(=O)C3COc4ccccc4O3)nc2C1 (centres undefined)	-6.2	38.2*	·	23.3
Cc1cc(N2CCN(C(=O)c3ccco3)CC2)n2nc(-c3cccc(F)c3)cc2n1	-7.2	46.8*	0.9	11.1
Cc1ccc(O)c(-c2cc(C(=O)NCc3ccc4c(c3)OCO4)[nH]n2)c1	·	·	·	29.2*
Cc1ccc(NC(=O)/C(C#N)=C/c2ccc(C)s2)c(C)c1	-2.1	12.8	1.6	14.1
CCCCCOC(=O)Cc1c(O)c2ccccc2[nH]c1=O	6.5	18.1	1	4.2
O=C(NC(=S)Nc1ccc(S(=O)(=O)NC2CCCCC2)cc1)c1cccs1	·	·	·	45.6
CC(C)c1ccc(-c2c(C#N)c(N)nc(SCC(=O)N3CCCCC3)c2C#N)cc1	-7.2	0.5	1	33.1*
COc1ccc(C)cc1N(CC(=O)Nc1cccc(N(C)S(C)(=O)=O)c1)S(C)(=O)=O	0.3	36.5*	0.9	12.2
O=C(c1ccco1)N1CCN(CCCCOc2cccc3ccccc23)CC1	·	·	·	26.6*
CCCCOc1ccc(-c2ncc(C(=O)O)c(C)n2)cc1	43.8*	3.6	0.9	10.1
SMILES	PostGolgi yeast	PostGolgi ctrl	MT1-MMP txn act	Measles CPE
CCC1(C)N=C(c2ccc3c(c2)OCO3)CC(c2ccccc2O)N1 (centres undefined)	-11.1	5.0	2.4*	2.7
CN1CCN(C(=O)C(C(=O)c2ccc(F)cc2)n2ccccc2=O)CC1 (centres undefined)	-5.4	6.2	1.1	4.3
Cc1nc(SCC(=O)N2CCCc3ccccc32)c2oc3ccccc3c2n1	-2.4	41.3*	1	2.9
N#C/C(=C/c1cc(Br)cs1)C(=O)NCC1CCCO1 (centres undefined)	-1.9	-12.9	·	36.9*
CC(=O)Nc1cc(C)c(S(C)(=O)=O)c(C)c1	·	·	·	2.5
Cc1ccc(NC(=O)c2ccc(OC(=O)COc3cccc(Cl)c3)cc2)cc1	·	·	·	8.4
CCc1ccc(C(=O)NN(C(=O)c2ccc(CC)cc2)C(C)(C)C)cc1	·	·	·	11.6
Cc1cc(C(=O)O)c(C)n1-c1ccccc1	-3.9	1.2	·	39.6*
CCC(C)/C(C)=N/NC(=O)c1ccc(COc2ccc(Cl)c(C)c2)cc1 (centres undefined)	·	·	·	13.0
Cc1ccc(S(=O)(=O)N(C)C)cc1NS(=O)(=O)c1ccc(Cl)s1	·	·	·	4.7
CCC1(C)CC(=O)N(c2ccc(C(=O)O)c(O)c2)C1=O (centres undefined)	2.2	2.3	1.1	35.7*
COc1ccc(N(CC(=O)Nc2cccc(N(C)S(C)(=O)=O)c2)S(C)(=O)=O)cc1OC	11.0	-3.2	0.9	42.6*
O=C(CCC(=O)OCC(=O)c1ccc(Cl)cc1Cl)Nc1cccc2cccnc12	1.9	37.5*	·	4.5
O=C(c1sc2ccccc2c1Cl)N(Cc1ccccc1Cl)C1CCS(=O)(=O)C1 (centres undefined)	6.4	30.9*	1.3	4.3
Cc1ccc(-c2nnc3n2CCCCC3)cc1	1.6	13.2	1.1	28.9*
CCOC(=O)N1CCC(NC(=O)c2cccc3c2C(=O)N(c2ccc(OC)cc2)C3)CC1	-1.5	37.5*	1	11.3
Fc1ccc(NC(=S)NN=C2CCCCCC2)cc1	7.2	1.8	1.5	22.8
Cc1ccc2nc(NC(=O)CNS(=O)(=O)c3ccc(Br)s3)sc2c1	6.9	10.5	1.3	16.5
COc1ccc(Nc2nc(NC(C)(C)C)nc(N3CCCC3)n2)c(OC)c1	5.3	62.7*	1.1	27.4
COC(=O)[C@H]1C[C@@H]1[C@H](NC(=O)[C@@H]1CCCN1C(=O)OC(C)(C)C)c1ccccc1	·	·	1.2	·
Cc1cc(C)c2c(-n3cccc3)c(C(=O)NNS(=O)(=O)c3ccc(Cl)cc3)sc2n1	1.7	28.1	·	6.9
Cc1ccc2nc(Nc3ccc4[nH]c(=O)[nH]c4c3)c(-n3nc(C)cc3C)nc2c1	-2.4	31.3*	1.3	11.2
CC(C)C(=O)Nc1nc(-c2ccccc2)ns1	·	·	2*	6.7
COc1ccc(OC)c(NC(=O)c2cccnc2Sc2ccccc2)c1	·	·	·	9.9
Cc1cc(C)n(-c2nc3c(c(=O)[nH]c(=O)n3C)n2CCc2ccccc2)n1	-2.9	55.9*	1	9.1
SMILES	PostGolgi yeast	PostGolgi ctrl	MT1-MMP txn act	Measles CPE
O=C(CSc1nnc(CNc2ccc(F)cc2)o1)N1CCN(C(=O)c2ccco2)CC1	3.3	7.7	1.2	11.1
COC(=O)c1ccc(C(NC(=O)OCc2ccccc2)/C(C)=C/[C@@H](C)C(=O)NCCc2c[nH]c3ccc(OC)cc23)cc1 (some centres undefined)	·	·	1.1	·
N#C/C(=C/c1ccc2c(c1)OCO2)C(=O)NCCc1c[nH]c2ccccc12	8.4	35.9*	·	11.9
CCC/C=C(\CCC)C(NP(=O)(c1ccccc1)c1ccccc1)c1ccc(-c2ccccc2)cc1 (centres undefined)	·	·	1.4	·
COC(=O)[C@@]1(Cc2ccc(OC)cc2)[C@H]2c3cc(C(=O)N(C)C)n(Cc4cc(F)c(F)c(F)c4)c3C[C@H]2CN1C(=O)c1ccccc1	·	·	1.2	·
CCCSc1nc(C)cc(C)c1C(N)=O	-13.9	1.2	1.2	6.7
CCOC(=S)N/C(=N\S(=O)(=O)c1ccc(C)cc1)c1ccccc1	-1.7	9.7	·	2.0
CCC(=O)N(CCO)Cc1cc2ccc(C)c(C)c2[nH]c1=O	32.7*	-4.8	1.3	7.4
Cn1c(=O)c2c(ncn2CC(=O)N/N=C/c2ccc(Br)s2)n(C)c1=O	·	·	·	4.6
Cc1ccc(NC(=O)C(=O)NCCOc2ccccc2Cl)cc1	·	·	·	7.4
CC(Sc1nnc(Cn2c(=O)sc3ccccc32)n1C)c1ccccc1 (centres undefined)	4.0	5.0	1	51.4*
CC1CCCCN1C(=O)Cn1cc(C#N)c2ccccc21 (centres undefined)	·	·	1.1	39.7*
CCCCN1C(=O)NC(c2ccc(OC)cc2)C(C(=O)OCc2ccccc2)=C1C (centres undefined)	·	·	1.2	·
O=C(Nc1nc2cc(Cl)ccc2s1)C1CCCN(S(=O)(=O)c2cccc3cccnc23)C1 (centres undefined)	2.2	36.4*	·	2.9
